Screening data deposited in PubChem by National Center for Advancing Translational Sciences (NCATS).
The list is not random: actives were taken first. Their share in the collection is about 1.8%.
Glioma ERSR ind – induces the endoplasmic reticulum stress response in human glioma cells; U87-MG GRP78 promoter luciferase reporter, 16 h; Potency, µM, hits mostly activators; actives 0.02% (n = 420,000); AID 602332; also: series mostly up to about 76 µM; nearly all actives have a fitted effect of over 35% in size
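Stably transfected U87-MG human glioma cells carrying a GRP78-based luminescent sensor were seeded at 1000 cells/well, pin-dosed with compounds and incubated 16 h. Luciferase reagent was then added, and end-point luminescence was read after 10 min at room temperature.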
Mito fusion act – blocks mitochondrial division or promotes mitochondrial fusion. S. cerevisiae fusion-defective mutant growth rescue, CellTiterGlo 48 h. Potency, µM (doses to about 46.1 µM), most hits filed as activators. actives 0.23% (n = 320,000). AID 485298; also: nearly all actives have a fitted effect of over 45% in size
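S. cerevisiae fusion-defective temperature-sensitive mutants (e.g. fzo1-1, mgm1-5) grown 48 h at 37C in YPEG (ethanol/glycerol non-fermentable) medium with 23 nl compound per well; growth rescue read as CellTiterGlo luminescence.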
AT treatment – candidate therapy for ataxia-telangiectasia. F2112 A-T fibroblasts, KAP-1 phosphorylation AlphaLISA; neocarzinostatin DNA damage 30 min before lysis. Potency, µM (highest dose often 57.5 µM), actives largely listed as activators. actives 0.19% (n = 320,000); also: nearly all actives have a fitted effect of over 45% in size
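hTERT-immortalized A-T patient fibroblasts (F2112), 500 cells/well in OPTI-MEM, 1% FBS, got compounds for 60 min, then NCS for 30 min at 37C. Lysates were then assayed for phospho-KAP-1 by AlphaLISA (anti-pKAP1 donor, anti-KAP1 acceptor beads), 6 hr at 25C.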
ClpP mod – qHTS Assay for Activators of ClpP | ATP-dependent Clp protease proteolytic subunit (Bacillus subtilis (strain 168)), P80244 | Potency, µM (titrated, usually from 57.5 µM) | actives 1.9% (n = 340,000) | purified B. subtilis ClpP, FRET peptide cleavage, 20 min; active = well fitted falling curve with a large enough effect; inconclusive = small, poorly fitted or top-dose-only effect; inactive = no such curve, though single readings can be large or run the other way; also: the source files actives as falling curves though it sought activators and does not explain the sign; nearly all actives have a fitted effect of over 65% in size
Target sequence (P80244 whole entry, looked up): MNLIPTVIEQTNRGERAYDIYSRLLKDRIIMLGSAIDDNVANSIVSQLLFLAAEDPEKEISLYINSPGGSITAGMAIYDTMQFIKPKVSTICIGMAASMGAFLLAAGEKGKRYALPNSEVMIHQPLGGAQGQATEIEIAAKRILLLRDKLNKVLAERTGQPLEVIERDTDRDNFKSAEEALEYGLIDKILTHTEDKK
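Buffer: 100 mM Tris/HCl pH8, 100 mM KCl, 0.05% low protease BSA, 2.5% glycerol, 0.01% Tween-20. ClpP 10 microg/mL final; 20 min RT; delta FRET normalized to ADEP and DMSO controls.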
TCR act – activates T cell receptor signaling; primary human leukocytes, anti-CD3, IL-2 HTRF, 48 h; Potency, µM (highest dose often 9.22 µM), hits mostly activators; 330,000 tested, under 10 active; AID 504894
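Using a-CD3 beads without co-stimulation, primary human leukocytes were exposed to compounds for 48 hr. An HTRF IL-2 kit measured the cytokine, with europium-to-d2 energy transfer producing emission at 665nm upon 320nm excitation.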
MBNL1 CUG block – inhibitors of human MBNL1 binding to CUG repeat RNA | Q9NR56 | TR-FRET MBNL1-His/biotin-(CUG)12 binding, 665/545 ratio | Potency, µM (highest dose often 57.5 µM), most hits filed as inhibitors | actives 0.036% (n = 280,000) | AID 2675; active = well fitted inhibition curve with a large enough effect in the signal ratio, with a control signal flat, not every such curve was filed as active; inconclusive = small, poorly fitted or top-dose-only effect, or effect the other way, or a change in a side signal; inactive = no such curve, though single readings can be large or run the other way; the % refers to the signal ratio
Target sequence (Q9NR56 whole entry, looked up): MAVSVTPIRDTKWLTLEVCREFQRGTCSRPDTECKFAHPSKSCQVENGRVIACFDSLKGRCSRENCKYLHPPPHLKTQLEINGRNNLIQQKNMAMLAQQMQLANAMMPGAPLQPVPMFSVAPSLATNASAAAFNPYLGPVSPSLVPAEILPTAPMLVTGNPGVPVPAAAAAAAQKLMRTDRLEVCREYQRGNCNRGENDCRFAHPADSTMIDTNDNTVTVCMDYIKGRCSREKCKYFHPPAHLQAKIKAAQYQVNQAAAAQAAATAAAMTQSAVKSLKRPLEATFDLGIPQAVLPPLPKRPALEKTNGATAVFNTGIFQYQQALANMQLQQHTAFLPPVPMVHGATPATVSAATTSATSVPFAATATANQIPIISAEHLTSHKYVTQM
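TR-FRET between His-tagged MBNL1 and biotin-(CUG)12 RNA, detected with Tb anti-His antibody (0.055 ng/ul) and streptavidin-XL665 (5 nM), 60 min at room temperature. Compounds titrated 92 nM to 58 uM; 665/545 nm ratio normalized to buffer and complex controls.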
Hits are given with their value; n = inactive; u = inconclusive; x = no result given; [ ] = dose if it differs, or a comment. Unless noted, calls follow the shape of the dose curve; as a rule, active = well fitted curve in the direction sought with a large enough effect; inconclusive = small, poorly fitted or top-dose-only effect, or another doubt; inactive = no such curve, though single readings can be large; an effect the other way counts as inactive or inconclusive.

SMILES	Glioma ERSR ind	Mito fusion act	AT treatment	ClpP mod	TCR act	MBNL1 CUG block
COc1ccccc1N1C(=O)c2ccccc2NC1C(OC)OC (configuration not stated)	n	n	x	22.4µM	n	n
O=C(NCCCc1ccccc1)c1nn(-c2ccccc2)nc1CO	n	x	x	n	x	x
Cn1cc(CN2CCOc3ccc(C(O)C4CCCCC4)cc3C2)cn1 (configuration not stated)	n	x	x	x	x	x
O=C1CC(=C(c2ccccc2)c2ccccc2)C(=O)N1CCN1CCN(c2cccc(Cl)c2)CC1	n	n	n	25.1µM	n	n
Cc1ccc(CNC(=O)CSc2c(C(C)C)cnc3c2c(=O)n(C)c(=O)n3C)cc1	n	x	x	n	x	x
COC(=O)C1=CN(CC2CCCO2)C=C(C(=O)OC)C1c1cc(OC)c(OC)c(OC)c1 (configuration not stated)	n	n	x	25µM	n	n
CC(=O)Nc1ccc(NC(=O)Nc2ccc(C)c(C)c2)cc1	n	n	n	n	n	n
Cc1ccc(CNC(=O)c2nn(-c3ccc(Cl)cc3)nc2CO)cc1	n	x	x	25.1µM	x	x
COc1ccc(-c2cn3c(C)c(C(=O)NCCN4CCOCC4)sc3n2)cc1	n	n	n	22.4µM	n	n
COc1ccc(C(=O)Nc2ncnc3nc[nH]c23)cc1	n	x	x	n	x	x
CCc1cc(=O)oc2cc(C)cc(OCc3nn[nH]n3)c12	n	n	n	u	n	n
NC(=O)C1=C(N=C2CCCCC2)CCCC1	n	x	x	32µM	n	x
CCN(CC)CC(=O)Nc1ccc(-c2nc3cc(NC(=O)CN(CC)CC)ccc3o2)cc1	n	n	n	n	n	n
CCOC(=O)N1CCN(C(=S)Nc2ccc3nc(N4CCN(CC)CC4)cc(C)c3c2)CC1	n	n	n	16µM	n	x
CC(C)(C)n1ncc2c(=O)n(Cc3cccc(-c4ccccc4)c3)cnc21	n	x	x	x	x	x
NC(C(=O)O)c1cc(O)cc(O)c1 (configuration not stated)	n	x	x	x	x	x
COc1ccc2[nH]c3c(N4CCC(O)(c5cccc(C(F)(F)F)c5)CC4)ncnc3c2c1	n	n	n	31.6µM	n	n
Cc1nc(N)c(C#N)c(-c2ccc3c(c2)OCO3)c1C	n	n	n	n	x	n
O=C1CC(=C(c2ccccc2)c2ccccc2)C(=O)N1CCCN1CCN(c2cccc(Cl)c2)CC1	n	n	n	n	n	n
COc1ccc(-c2cc(C(=O)NCCN3CCOCC3)c3ccccc3n2)cc1	n	n	n	35.5µM	n	n
O=C(NCCCc1cnc[nH]1)NCCCN(Cc1ccc(Cl)cc1)c1ccc(Br)cn1	n	x	x	n	x	x
CC(=O)NCCNc1nc(-c2cccnc2)nc2ccccc12	n	x	x	x	x	x
COc1ccccc1C1CC(c2ccc(Br)cc2)=NN1C(=O)c1cccnc1 (configuration not stated)	n	16µM	x	n	n	n
NC(=O)c1cc([N+](=O)[O-])ccc1NCc1cccc2ccccc12	n	n	n	n	n	x
CCOc1ccc(-c2cc(C(=O)N3CCC(C)CC3)c3ccccc3n2)cc1	n	x	x	31.6µM	n	x
SMILES	Glioma ERSR ind	Mito fusion act	AT treatment	ClpP mod	TCR act	MBNL1 CUG block
COC(=O)C1[C@H]2SC(C)(C)C(C(=O)OC)N2C(=O)N1Cc1ccccc1 (some centres not stated)	n	x	x	n	x	x
OCCCN=c1cc(-c2ccccc2)oc2ccc(Cl)cc12	u	n	n	31.6µM	n	u
CC(NC(=O)CCSc1nc(-c2ccc3c(c2)OCO3)cc(C(F)(F)F)n1)c1ccccc1 (configuration not stated)	n	n	n	31.6µM	n	n
N#CC1(NC(=O)Cn2ncc(Cl)c(Cl)c2=O)CCCCC1	n	n	n	x	n	x
O=C(Cc1ccccc1)Nc1cccc(-c2nc3cccnc3s2)c1	n	x	x	35.5µM	x	x
O=C(Cc1ccc(F)cc1)Nc1nc(-c2ccc(F)cc2)cs1	n	n	n	x	n	n
O=C(Nc1ncc2c(n1)-c1ccccc1OC2)c1ccc(F)cc1	n	n	n	x	n	n
O=C(/C=C/c1ccc(/C=C/C(=O)Nc2ccc(C3=NCCN3)cc2)cc1)Nc1ccc(C2=NCCN2)cc1	n	x	x	x	x	x
COc1ccccc1C(=O)NC1(C(F)(F)F)NC(=O)N(CCc2ccccc2)C1=O (configuration not stated)	n	x	x	n	x	x
COc1cc2c(cc1OC)[C@@H](Cc1cc(OC)c(OC)c(OC)c1)[N@+](C)(CCCOC(=O)CC/C=C/CCC(=O)OCCC[N@+]1(C)CCc3cc(OC)c(OC)cc3[C@H]1Cc1cc(OC)c(OC)c(OC)c1)CC2	n	x	x	x	x	x
O=C(CNC(=S)NC(=O)c1ccc(Cl)cc1)c1ccccc1	n	n	n	28µM	n	x
COc1ccc(-c2cccc(C3C4C=CCCC4(C)C(=O)N3Cc3ccccc3)c2)cc1 (configuration not stated)	n	x	x	x	x	x
CCOc1ccc(-n2nc(CO)c(C(=O)NCc3cccs3)n2)cc1	n	x	x	7.94µM	x	x
CCOc1ccc2oc(C(=O)N3CCN(Cc4ccccc4)CC3)c(C)c2c1	n	n	n	x	n	n
CCCCNc1c(-c2cccc(-c3ccc(OC)cc3)c2)nc2ccc(C)cn12	n	n	35.5µM	n	n	x
O=S(=O)(c1ccccc1)N1CCN(C(=S)Nc2ccc(F)cc2)CC1	n	n	n	20µM	n	x
Cc1ccc(C(=O)NNC(=O)Cn2ccc(C(F)(F)F)n2)o1	n	n	n	25.1µM	n	x
COc1ccc(NC(=O)Cn2cc(S(=O)(=O)c3ccccc3)c(=O)c3cc(C)ccc32)cc1Cl	n	x	x	n	x	x
O=C(N/N=C/c1ccc(F)c(F)c1)c1cc2c(s1)-c1ccccc1CC2	n	n	n	32µM	n	n
